The nature of the experiment: HepG2 cell cytotoxicity, dose response, cytotoxicity control, CellTiter-Glo luminescence, dry powder, set 4 (AID 743148). The settings on record: HepG2 viability, CellTiter-Glo ATP luminescence, 72 h; series mostly up to 26 µM. In general terms: ATP-based viability assays read luminescence as a measure of living cells.

Calls of active or inactive are those of the source.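 How the source made its calls: active means fitted half-maximal signal loss reached at or below twice the highest valid dose tested; inconclusive means flat curve with 30 to 70% loss, or a poor fit; inactive means the rest, including signal gain.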

Take `C[C@@H]1CC(=O)NN=C1c1ccc(Cl)cc1`: the compound was classed as inactive.
Turning to `C[C@@H]1CC(=O)NN=C1c1ccc(N2CCOCC2)cc1`, the result was inactive.
In the case of `C[C@@H]1CC(=O)NN=C1c1ccc(F)c(F)c1` it was “inactive”.
As for `CCN(CC)c1ccc(C2=NNC(=O)CC2C)cc1[N+](=O)[O-]` (stereo not drawn), the entry is “inactive”; as for `C[C@@H]1CC(=O)NN=C1c1ccc(-c2cncnc2)cc1`, “inactive”.
In the case of `O=C1CN2Cc3c(ccc(Cl)c3Cl)N=C2N1`, the result was inactive.
`CCN1N=C(c2ccc(N(CC)CC)cc2)[C@H](C)CC1=O`: the compound was called inactive.
As for `CC(=O)Nc1ccc(C2=NNC(=O)C[C@H]2C)cc1[N+](=O)[O-]`, the call was inactive.
As for `Cn1c(NC(=O)c2ccccc2)nc2ccccc21`, the call was inactive.
In the case of `C[C@@H]1CC(=O)NN=C1c1ccc(N2CCOCC2)c(F)c1` it was “inactive”.
In the case of `COc1cc2c(cc1OC)-c1cc(=Nc3c(C)cc(C)cc3C)n(C)c(=O)n1CC2` it was “inactive”; in that of `C[C@H]1CC(=O)NN=C1c1ccc(N2CCOCC2)c(F)c1`, “inactive”; in that of `C[C@@H]1CC(=O)NN=C1c1ccc(C2CCCCC2)cc1`, “inactive”.

For the origin of these results see PubChem BioAssay AID743148 (Broad Institute, 2013).
